{"source": "PubChem BioAssay (EPA / NIEHS)", "note": "Where “and” joins values, the source holds several entries; their conditions need not be identical. Equal values may be shown once. Calls of active or inactive are those of the source. Rule for the calls: active = hit-call score of the fitted dose curve at least 0.9, where 1 is the maximum; inactive = score below 0.9.", "data": [{"read-out": "Collagen I, COL1A1 (gene 1277)", "experiment": "BSK_MyoF_CollagenI: BioMAP Diversity Plus: MyoF Assay for Collagen I Biomarker Activity (AID 2284238)", "details": "primary human lung fibroblasts", "protocol": "BSK_MyoF is a cell-based, multiplexed-readout assay that uses lung fibroblasts, […], with measurements taken at 24 hours after chemical dosing in a microplate: 96-well plate.BSK_MyoF_CollagenI is an assay component measured in the BSK_MyoF assay. It measures Collagen I antibody related to regulation of gene expression using ELISA technology.Data from the assay component BSK_MyoF_CollagenI was analyzed at the endpoint, BSK_MyoF_CollagenI, in the positive analysis fitting direction relative to DMSO as the negative control and baseline of activity. Using a type of binding reporter, gain or loss-of-signal activity can be used to understand protein changes. To generalize the intended target to other relatable targets, this assay endpoint is annotated to the 'cell adhesion molecules' intended target family, where the subfamily is 'collagen'.\nThe levels of cell surface (or secreted, indicated by the prefix \"s\") biomarker endpoints were measured by ELISA. Overt cytotoxicity to cells in confluent adherent cultures (all systems other than the BT system) was assessed by measuring total protein levels using sulforhodamine B (SRB) staining in parallel cultures at the time of biomarker measurements, indicated as SRB endpoints. For proliferation assays for adherent cell types, individual cell types are cultured at sub-confluence and relative cell numbers quantified by SRB staining at time points optimized for each system (48 h: 3C and CASM3C systems; 72 h: BT and HDF3CGF systems; 96 h: SAg system). SRB was performed by staining cells with 0.1% SRB after fixation with 10% TCA and reading wells at 560 nm.Viability and proliferation of PBMC (T cells) was quantified by Alamar Blue reduction for the SAg and BT systems. For PBMC viability (referred to as PBMC Cytotoxicity within the assay endpoint names), cells were plated (75,000/well in a 96-well plate) and then chemical samples added for 1 h before addition of activators, SEB and TSST-1 (20 ng/mL final concentration each). Cells were incubated for 90 h. Then, Alamar Blue (20 uL/well) (Invitrogen, Cat DAL1100) was added for 6 h, and the plates were read with a fluorescence microplate reader at 546/580 nm (excitation/emission). For PBMC proliferation, cells were plated and activated as above but incubated for only 16 h prior to addition of Alamar Blue. Plates were read after 6 h.", "values": [{"smiles": "COC(=O)/C=C\\C(=O)OC", "outcome": "inactive"}, {"smiles": "CCCCCCCCCCC1CO1", "note": "(stereo not given)", "AC50": "31.8 µM (active)"}, {"smiles": "CC(C)CC(=O)CC(C)CC(C)C", "note": "(stereo not given)", "outcome": "inactive"}, {"smiles": "CC[N+](CC)(CC(=O)Nc1c(C)cccc1C)Cc1ccccc1", "outcome": "inactive"}, {"smiles": "CCCCCCCCCC/C=C/C1CC(=O)OC1=O", "note": "(stereo not given)", "outcome": "inactive"}, {"smiles": "CCCCCCCCCCCCCCCCCC[N+](C)(C)C", "AC50": "1.35 µM (active)"}, {"smiles": "Sc1nc2ccccc2s1", "outcome": "inactive"}, {"smiles": "CCCCCCC(O)CCCCCCCCCCC(=O)OC", "note": "(stereo not given)", "outcome": "inactive"}, {"smiles": "O=C(C(=O)c1ccccc1)c1ccccc1", "outcome": "inactive"}, {"smiles": "Cc1cccnc1", "outcome": "inactive"}, {"smiles": "Cc1cc(-n2nc3ccc(Cl)cc3n2)c(O)c(C(C)(C)C)c1", "outcome": "inactive"}, {"smiles": "CN(C)CCC(c1ccc(Cl)cc1)c1ccccn1", "note": "(stereo not given)", "outcome": "inactive"}, {"smiles": "Oc1cccc2ccccc12", "outcome": "inactive"}, {"smiles": "CN(C)c1ccc(C(c2ccccc2)c2ccc(N(C)C)cc2)cc1", "outcome": "inactive"}, {"smiles": "OC(C(F)(F)F)(C(F)(F)F)C(O)(C(F)(F)F)C(F)(F)F", "AC50": "46.2 µM (active) and 45.7 µM (active)"}]}]}
